Each structure is given as a SMILES string. Screen size: about 3,300 compounds; about 280 (8.5%) were called active. The sample holds actives, similar compounds and a random draw of the others, so the mix is not that of the screen. Unmarked numbers belong to inactive results.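 The calls were made as follows: active = mean growth inhibition over the two runs of 50% or more; inactive = mean growth inhibition under 50%.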

This assay can be described thus: A549 NSCLC cell proliferation inhibitors – ATP luminescence, human non-small cell lung line, primary screen (AID 371).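 Also: compound exposure lasted 72 h before the ATP read; 0% = untreated cell signal and 100% = no luminescence left.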 Particulars: at 10 µM, hits give high values.
As for `Cc1cccn2c(=O)c3cc(C(=O)NCc4cccnc4)c(=N)n(C)c3nc12`, the growth inhibition was -1.19%.

For `CCOC(=O)CSc1nnc(C)c(=O)[nH]1`, the growth inhibition is 2.53%.

`C=CCn1c(=O)c(C(=O)NCCN(CC)CC)c(O)c2ccccc21`: the growth inhibition was 13.9%.

Take `COc1cc(Cn2ccnc2)c(OC)cc1Cn1ccnc1`: the growth inhibition was 1%.

`COc1ccc(CCn2c(=N)c(C(=O)NCc3ccco3)cc3c(=O)n4ccccc4nc32)cc1`: the growth inhibition was 61.2% (active).

For `CC(=O)Oc1ccc(C(c2ccc(OC(C)=O)cc2)c2ccccn2)cc1`, the growth inhibition was 14.2%.

Consider `N=c1ncn(CC(O)CN2CCOCC2)c2nc(N3CCOCC3)[nH]c12` (configuration not stated), for which the growth inhibition is -5.31%.

As for `CCN(CC)CCCN1C(=O)C(O)=C(C(=O)c2ccc(C)o2)C1c1ccc(C)o1` (configuration not stated), the growth inhibition was 5.46%.

As for `CNCCC(Oc1ccc(C(F)(F)F)cc1)c1ccccc1` (configuration not stated), the growth inhibition is 91.3% (active).

On to `CCC(=O)c1ccc(O)cc1`, for which the growth inhibition is 4.76%.

Regarding `Cn1c[n+](C)cc1/C=N/O`, the growth inhibition was -3.08%.

`CC(C)Cc1nc(N2CCCCC2)c(C#N)c2c1CCC2`: the growth inhibition was 20.9%.

Turning to `COc1cc(C2C(C#N)=C(N)Oc3cc(N)ccc32)cc(OC)c1OC` (configuration not stated), the growth inhibition was 51.6% (active).

Turning to `Cc1ccc(C(=O)C2=C(O)C(=O)N(c3ncccn3)C2c2ccc(Cl)cc2)o1` (configuration not stated), the growth inhibition is -6.83%.

For `CSc1nc(C)c2c(c1C#N)CCCC2`, the growth inhibition was 11.1%.

Regarding `CCOC(=O)C1/C(=N\O)CC(C)(O)C(C(=O)OCC)C1c1ccc(OC)c(OC)c1` (configuration not stated), the growth inhibition is 2.33%.

Take `O=C(O)C1[C@H]2C(=O)N(Cc3cccs3)C[C@]23C=C[C@H]1O3` (some centres not stated): the growth inhibition is 4.5%.

As to `O=C(Nc1ccc(N2CCN(C(=O)c3ccccc3)CC2)c(Cl)c1)c1ccc(Br)o1`, the growth inhibition is 64.9% (active).

Consider `N#Cc1ccc(-c2ccc(OCC(O)Cn3nnc4ccccc43)cc2)cc1` (configuration not stated), for which the growth inhibition was 57.7% (active).

`Cc1cc(C)n(CC2CC(=O)N(c3ccc(F)c(Cl)c3)C2=O)n1` (configuration not stated): the growth inhibition is 1.52%.

`Cc1cccc(NC(=O)c2c(C)cc(=O)oc2C)n1`: the growth inhibition is -3.57%.

Take `COc1cccc(OCCN2CCN(c3ncnc4c3cnn4-c3ccccc3)CC2)c1`: the growth inhibition is 46.7%.

Turning to `CCCC(C)n1[nH]c(=O)cc1N` (configuration not stated), the growth inhibition was -3.66%.

In the case of `Cc1cccc(N2CC(=O)N(c3cccc(C)c3)CC2=O)c1`, the growth inhibition is 3.38%.

For the molecule `C#CCSC1=C(C#N)C(c2cccs2)C(C(=O)OCC)=C(C)N1` (configuration not stated), the growth inhibition was 47.5%.

`Nc1nnnn1N=C1CCCCC1`: the growth inhibition was -2.31%.

In the case of `CCOC(=O)c1[nH]c2ccccc2c1NC(=O)CCN1CCN(C(=O)OCC)CC1`, the growth inhibition is 1.45%.
